Cruzain noTriton = qHTS Assay for Promiscuous and Specific Inhibitors of Cruzain (without detergent) | 200,000 tested, 2.3% active | purified cruzain, Z-FR-AMC fluorescence, no detergent | Potency, µM, without a hit: max response, negative = inhibition, actives largely listed as inhibitors | AID 1476, 2009; active = well fitted curve in the direction sought with a large enough effect; inconclusive = small, poorly fitted or top-dose-only effect, or another doubt; inactive = no such curve, though single readings can be large; an effect the other way counts as inactive or inconclusive;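 note: potency is the fitted concentration of half-maximal effect; plate controls were enzyme without inhibitor for no effect and buffer without enzyme for full effect; nearly all actives have a fitted effect of over 40% in size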
Target sequence (P25779 123-467 limits assumed): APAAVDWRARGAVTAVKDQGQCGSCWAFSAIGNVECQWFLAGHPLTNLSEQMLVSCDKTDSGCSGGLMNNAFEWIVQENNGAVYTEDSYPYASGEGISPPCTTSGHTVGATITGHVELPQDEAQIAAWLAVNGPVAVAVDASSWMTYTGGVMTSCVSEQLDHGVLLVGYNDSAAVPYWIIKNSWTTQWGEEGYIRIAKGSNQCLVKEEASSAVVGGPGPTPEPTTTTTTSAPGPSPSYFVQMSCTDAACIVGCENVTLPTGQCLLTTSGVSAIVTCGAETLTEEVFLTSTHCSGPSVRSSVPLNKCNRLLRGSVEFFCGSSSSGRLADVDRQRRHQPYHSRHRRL
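Detergent-free condition (0.00005% Triton X-100) in acetate buffer pH 5.5 with DTT. 1.5 nM enzyme and compound were pre-mixed 15 min, then 2 uM Z-FR-AMC substrate added; reaction progress from fluorescence change between first and third reads (60 s).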
NS1 inh = qHTS Assay for Inhibitors of Influenza NS1 Protein Function | Potency, µM (doses to about 46.1 µM), for the others: at the highest dose activity, positive = more growth | 270,000 tested, 0.4% active; note: potency is the fitted concentration of half-maximal effect; actives are rising curves; nearly all actives have a fitted effect of over 50% in size
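Growth recovery, yeast-based: influenza A NS1 expressed in S. cerevisiae causes slow growth, and suppressors are detected by OD600. The parent strain without NS1 is used as positive control.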
Cruzain inh Det = qHTS Assay for Promiscuous and Specific Inhibitors of Cruzain (with detergent) | Cruzipain (Trypanosoma cruzi), P25779 | 200,000 tested, 0.43% active | Potency, µM, inactives show max response, negative = inhibition, most hits filed as inhibitors | purified cruzain, Z-FR-AMC fluorescence, 0.01% Triton | AID 1478, 2009; active = well fitted curve in the direction sought with a large enough effect; inconclusive = small, poorly fitted or top-dose-only effect, or another doubt; inactive = no such curve, though single readings can be large; an effect the other way counts as inactive or inconclusive;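 note: potency is the fitted concentration of half-maximal effect; plate controls were neutral wells for no effect and buffer without enzyme for full effect; nearly all actives have a fitted effect of over 40% in size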
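Steps: dispense cruzain (1.5 nM final) in acetate buffer pH 5.5 with DTT and 0.01% Triton X-100; pin-transfer compounds; incubate 15 min RT; add Z-FR-AMC (2 uM final); read fluorescence every 30 s, using the 60 s intensity change.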
Flu NS1 inh = Assay for Inhibitors of Influenza NS1 Protein Function: Hit Validation | shares compounds with NS1 inh | influenza NS1 function cell assay, 15-point titration | activity change, negative = inhibition, % at 32.9 µM | 1,400 tested, under 10 active; note: 0% is about no effect
Starred values were filed as active, the others as inactive; ! = not confirmed by another sample. The sample as a whole holds a higher share of hits than the screen did. Unless noted, calls come from the whole dose curve.

Results for CC1CCCCN1C(=O)CSc1nnc2c(n1)[nH]c1ccc(F)cc12 (configuration not stated) ?
NS1 inh: -4%

How did COC(=O)c1ccc(/C=N/Nc2nc(-c3ccc(Cl)cc3Cl)cs2)cc1 do in these assays?
NS1 inh: -4%

How did COCC(=O)N1CCC[C@@]2(CCN(c3ccccn3)C2)C1 do in these assays?
Cruzain noTriton: 3%; Cruzain inh Det: -3%

Results for O=C(COc1ccccc1)N(Cc1ccccc1)c1nc(-c2ccccc2)cs1 ?
Cruzain noTriton: inconclusive; NS1 inh: 4%; Cruzain inh Det: 6%

How did Cc1ccc(NC(=O)c2sc(-n3nc(C)c(CCC(C)C)c3C)nc2C)cc1C do in these assays?
Cruzain noTriton: -2%; Cruzain inh Det: -1%

How did CCOc1ccc2nc(NC(=O)c3cc(=O)c4cc(C)cc(C)c4o3)sc2c1 do in these assays?
Cruzain noTriton: -5%; Cruzain inh Det: -1%

What do the screens show for `CSc1nc(N)c2ncn([C@@H]3O[C@H](COP(=O)(O)OP(=O)(O)OP(=O)(O)O)[C@H](O)[C@H]3O)c2n1`?
Cruzain noTriton: 9%; NS1 inh: -1%; Cruzain inh Det: -4%

How did O=C(NCCSc1c(-c2ccccc2)[nH]c2ccccc12)c1cc2ccccc2oc1=O do in these assays?
Cruzain noTriton: inconclusive; NS1 inh: 11µM*; Cruzain inh Det: -3%; Flu NS1 inh: -3

How did O=S(=O)(c1ccccc1)c1nc(-c2cccc(Cl)c2)oc1NCc1ccccc1 do in these assays?
Cruzain noTriton: 9%; Cruzain inh Det: 0%

Results for S=C(S)NCCCn1ccnc1 ?
Cruzain noTriton: -7%; NS1 inh: 0%; Cruzain inh Det: 3%

Results for c1ccc(-c2nnc(CN3CCCCC3)o2)cc1 ?
NS1 inh: 5%

What do the screens show for `COc1cccc(NC(=O)Cn2c(=O)n(-c3ccc(C)cc3)c(=O)c3ccc(C(=O)NCc4ccco4)cc32)c1`?
Cruzain noTriton: 8%; Cruzain inh Det: 0%

Results for CC(=O)OCN(C#N)c1nc(N(C)C)nc(N(C)C)n1 ?
Cruzain noTriton: -5%; NS1 inh: -12%; Cruzain inh Det: -7%

What do the screens show for `CCCOc1ccc(C2NC(=S)NC(c3ccccc3)=C2C(=O)Nc2ccc(C)cc2)cc1OC` (configuration not stated)?
Cruzain noTriton: -4%; NS1 inh: 13µM*; Cruzain inh Det: -5%; Flu NS1 inh: 0

Results for O=C(N=C1SCC(=O)N1c1ccccc1Cl)c1ccco1 ?
Cruzain noTriton: -13%; NS1 inh: 11µM*; Cruzain inh Det: -1%; Flu NS1 inh: 26

How did Clc1cccc(-n2ncc3c(NCCCN4CCOCC4)ncnc32)c1 do in these assays?
Cruzain noTriton: -24%; Cruzain inh Det: 0%

What do the screens show for `COC/C=C/C1=CC2=CC(=O)C(C)(OC(=O)c3ccc(Cl)nc3)C(=O)C2=CO1` (configuration not stated)?
Cruzain noTriton: 0%; Cruzain inh Det: -5%

What do the screens show for `Clc1ccc(N/N=C/c2cccnc2)cc1`?
Cruzain noTriton: 10%; NS1 inh: -33%; Cruzain inh Det: -10%

Results for N#C/C(=C\Nc1ccccc1SC(F)(F)F)c1nc(-c2ccc(F)cc2)cs1 ?
Cruzain noTriton: -3%; NS1 inh: 7%; Cruzain inh Det: 5%

How did Cc1cccc(C(=O)OCc2cc(=O)n3nc(C4CC4)sc3n2)c1 do in these assays?
Cruzain noTriton: -10%; Cruzain inh Det: 0%

How did CC(C)(C)C1CCc2c(sc(NC(=O)c3ccco3)c2C(N)=O)C1 (configuration not stated) do in these assays?
Cruzain noTriton: -25%; NS1 inh: inconclusive; Cruzain inh Det: -22%

Results for COc1ccc(C2/C=C\CC(NC(=O)OCC3c4ccccc4-c4ccccc43)CC(=O)N2Cc2cccc(F)c2)cc1 (configuration not stated) ?
Cruzain noTriton: inconclusive; Cruzain inh Det: 1%

Results for c1ccc(-c2nnc(CN3CCCc4ccccc43)o2)cc1 ?
Cruzain noTriton: inconclusive; NS1 inh: inconclusive; Cruzain inh Det: -4%; Flu NS1 inh: inconclusive

Results for Cn1c(=O)cc(OCC(=O)NCCCN2CCN(Cc3ccccc3)CC2)c2ccccc21 ?
Cruzain noTriton: 3%; NS1 inh: 11µM*; Cruzain inh Det: 2%; Flu NS1 inh: -8

What do the screens show for `COc1ccc2c(c1)c1c(c(=O)n(-c3ccc(C)cc3)c(=O)n1CC(=O)NCc1ccc(C)cc1)n2C`?
Cruzain noTriton: -2%; Cruzain inh Det: -2%

How did CCCOc1cccc(C(=O)N(Cc2cc(OC)c(OC)c(OC)c2)C2CCS(=O)(=O)C2)c1 (configuration not stated) do in these assays?
Cruzain noTriton: -1%; Cruzain inh Det: -1%

What do the screens show for `COCCn1nnnc1CN(Cc1ccco1)Cc1cc2cc3c(cc2[nH]c1=O)OCO3`?
Cruzain noTriton: 7%; NS1 inh: -3%; Cruzain inh Det: -4%

What do the screens show for `O=C1NC(=O)C(c2ccccc2[N+](=O)[O-])=C1Nc1ccc(O)c(Cl)c1`?
Cruzain noTriton: -6%; NS1 inh: 35µM*!; Cruzain inh Det: -4%; Flu NS1 inh: -13

What do the screens show for `O=C(Nc1cc2c(cc1C(=O)c1ccc(Br)cc1)OCCO2)c1ccc(Cl)cc1`?
Cruzain noTriton: -3%; Cruzain inh Det: -2%

How did COc1ccc(OC)c(S(=O)(=O)N2CCCC2C(=O)N2CCc3ccccc3C2)c1 (configuration not stated) do in these assays?
NS1 inh: inconclusive; Flu NS1 inh: inconclusive

How did CCCCNC(=O)c1cccc(NC(=O)c2nsc3ccccc23)c1 do in these assays?
Cruzain noTriton: -7%; Cruzain inh Det: 0%

How did Cc1ccc(-n2c3c(cc(C(=O)NCc4ccco4)c2=O)C(=O)CC(C)(C)C3)cc1 do in these assays?
Cruzain noTriton: inconclusive; NS1 inh: 1.1µM*; Cruzain inh Det: -5%; Flu NS1 inh: -8

What do the screens show for `O=C(Nc1ccc(-c2cc3ccccc3oc2=O)c(Cl)c1)c1cccnc1`?
Cruzain noTriton: 6%; NS1 inh: 2.2µM*; Cruzain inh Det: 5%; Flu NS1 inh: 7

What do the screens show for `CCOc1ccccc1N(CC)C(=O)Cn1ncc2c1-c1ccccc1OC2`?
Cruzain noTriton: 18%; Cruzain inh Det: -6%

Results for O=C(NCc1ccccc1Cl)C1CCCN(C(=O)c2cnn(-c3ccccc3)c2-n2cccc2)C1 (configuration not stated) ?
Cruzain noTriton: 1%; Cruzain inh Det: -7%

Results for CCOC(=O)C1=C(C)N=C2SC(C(=O)OC)=CC(=O)N2C1c1cccc(OC)c1 (configuration not stated) ?
Cruzain noTriton: 24%; NS1 inh: 14µM*; Cruzain inh Det: -15%; Flu NS1 inh: -19

Results for CN(c1ccc(C(=O)N2CCCCC2)cc1)S(C)(=O)=O ?
Cruzain noTriton: -2%; NS1 inh: 14µM*; Cruzain inh Det: 1%; Flu NS1 inh: 5

Results for Cc1cc2c(cc3c(SCC(=O)Nc4cccc(Cl)c4C)nnc(C)n32)o1 ?
Cruzain noTriton: -6%; Cruzain inh Det: -7%

What do the screens show for `O=C(CSc1nnc(-c2c[nH]c3ccccc23)o1)N1c2ccccc2CCc2ccccc21`?
Cruzain noTriton: inconclusive; NS1 inh: 4µM*; Cruzain inh Det: 1%; Flu NS1 inh: inconclusive

Results for COC(=O)c1c(-c2cccs2)csc1NC(=O)COc1ccccc1 ?
Cruzain noTriton: -20%; Cruzain inh Det: -16%

Results for CCCCC/C=C\C/C=C\CCCCCCCC(=O)NCCc1ccc(O)c(O)c1 ?
Cruzain noTriton: -4%; Cruzain inh Det: -1%

How did CC1=C(C#N)c2nc(N)c(C#N)c(C)c2/C1=C\c1ccc(C)cc1 do in these assays?
Cruzain noTriton: -18%; NS1 inh: 13µM*; Cruzain inh Det: -19%; Flu NS1 inh: inconclusive

How did COc1ccc(Oc2ncc3nc(C)c(=O)n(Cc4cccs4)c3n2)cc1 do in these assays?
Cruzain noTriton: 13%; Cruzain inh Det: -6%

How did O=C(NCC(c1ccco1)S(=O)(=O)c1ccc(Cl)cc1)c1ccc(C(F)(F)F)cc1 (configuration not stated) do in these assays?
Cruzain noTriton: -21%; Cruzain inh Det: -9%

Bioassay records as filed in PubChem BioAssay.
